EPAC1 ag val – Validation qHTS for agonist of cAMP-regulated guanine nucleotide exchange factor 3 (EPAC1). EPAC1 Rap1b BODIPY-GDP exchange, fluorescence. Potency, µM, for the others: max response, positive = active, usual class: activators. 16,000 tested, 1% active; further: nearly all actives have a fitted effect of over 70% in size
Target sequence (O95398 whole entry, looked up): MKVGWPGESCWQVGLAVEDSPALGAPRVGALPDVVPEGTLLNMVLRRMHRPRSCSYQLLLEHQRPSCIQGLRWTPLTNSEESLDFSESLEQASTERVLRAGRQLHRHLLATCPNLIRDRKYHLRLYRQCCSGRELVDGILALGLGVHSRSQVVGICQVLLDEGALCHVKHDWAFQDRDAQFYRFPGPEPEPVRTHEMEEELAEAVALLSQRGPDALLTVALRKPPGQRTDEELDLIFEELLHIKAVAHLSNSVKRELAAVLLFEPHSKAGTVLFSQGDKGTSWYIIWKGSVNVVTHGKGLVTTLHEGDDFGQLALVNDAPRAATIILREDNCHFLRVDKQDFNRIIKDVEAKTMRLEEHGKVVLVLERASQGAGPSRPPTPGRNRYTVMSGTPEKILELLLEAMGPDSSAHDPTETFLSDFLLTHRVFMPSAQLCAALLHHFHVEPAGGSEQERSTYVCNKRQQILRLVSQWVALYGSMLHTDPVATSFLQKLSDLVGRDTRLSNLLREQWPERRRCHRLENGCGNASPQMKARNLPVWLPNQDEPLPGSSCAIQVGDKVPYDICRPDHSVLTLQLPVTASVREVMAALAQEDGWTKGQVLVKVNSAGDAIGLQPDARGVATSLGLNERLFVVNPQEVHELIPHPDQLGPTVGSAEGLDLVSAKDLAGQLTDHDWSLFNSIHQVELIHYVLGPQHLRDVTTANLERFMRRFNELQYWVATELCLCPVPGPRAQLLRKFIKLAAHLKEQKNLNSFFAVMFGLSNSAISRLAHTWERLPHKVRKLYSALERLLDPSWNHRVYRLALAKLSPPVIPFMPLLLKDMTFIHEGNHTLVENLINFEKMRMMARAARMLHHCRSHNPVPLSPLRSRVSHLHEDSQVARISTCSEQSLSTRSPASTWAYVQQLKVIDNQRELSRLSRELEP
EPAC2 ant val – Validation qHTS for antagonist of cAMP-regulated guanine nucleotide exchange factor 4 (EPAC2); EPAC2 Rap1B BODIPY-GDP exchange, fluorescence; Potency, µM (top dose mostly 112 µM), for the others: at the top dose activity, negative = inhibition, most hits filed as inhibitors; Rap guanine nucleotide exchange factor 4 (Homo sapiens), Q8WZA2; 16,000 tested, 1.7% active;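 further: 100% = activation by cAMP agonist control; nearly all actives have a fitted effect of over 40% in size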
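Fluorescent exchange read-out: 100 nM EPAC2 with 250 nM RAP1B–BODIPY-GDP and 50 uM GDP; BODIPY-GDP release lowers fluorescence. Read at 480/540 nm every 5 min for 30 min at room temperature; normalized to 6.5 mM cAMP.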
Active calls of the source: *; i = inactive; ? = inconclusive; ! = repeats disagree; [ ] = remark or other dose. In the library only some 2.9% were active in any assay of this set; here they are far more common. The call rests on the fitted dose curve; in most records, active means well fitted curve in the direction sought with a large enough effect; inconclusive means small, poorly fitted or top-dose-only effect, or another doubt; inactive means no such curve, though single readings can be large; an effect the other way counts as inactive or inconclusive. Unless noted, on the % scale 0 is the no-effect control and ±100 the full control effect; potency means the concentration at half of the fitted maximal effect.

SMILES | EPAC1 ag val | EPAC2 ant val
COC(=O)C1=C(C)NC(C)=C(C(=O)OCC(C)=O)C1c1ccccc1[N+](=O)[O-] (centres undefined) | 9% | -8%
Oc1c(Cl)cc(Cl)cc1Sc1cc(Cl)cc(Cl)c1O | -9% | 56µM*
COc1ccc(-c2nc3cnc(N(C)C)nc3n(-c3ccccc3)c2=O)cc1 | -94% | 30%
O=c1c(O)c(-c2cccc(O)c2)oc2ccccc12 | -10% | -16%
CN1CCN(c2ncc3nc(-c4cn(C)c5ccccc45)c(=O)n(CCc4ccccc4)c3n2)CC1 | -7% | -25%
CN1CCN(c2ncc3nc(CCc4ccccc4)c(=O)n(Cc4cccs4)c3n2)CC1 | 100µM* | -20%
COC(=O)c1cccc(C(=O)NCc2nc(-c3cccc(NC(=O)c4ccoc4C)c3)oc2C)c1 | 14% | -3%
COCCn1c(=O)cnc2cnc(Oc3cccc(Cl)c3)nc21 | -14% | -10%
CC(=O)N1CCC2(CCCN(C(c3ccccc3)c3ccccc3)C2)CC1 | -25% | 32µM*
COc1cccc(Nc2ncc3nc(-c4cccs4)c(=O)n(CCC#N)c3n2)c1 | ? | 3%
Cc1ccc(C(=O)Nc2cnn(-c3ccc(C(=O)N(C)Cc4n[nH]c5c4CCCC5)cc3)c2)c(C)c1 | 21% | -12%
FC(F)(F)C(Cl)Br (centres undefined) | -43% | -19%
COc1ccc(-c2nc3cnc(Oc4ccccc4)nc3n(CCC#N)c2=O)cc1 | ? | -28%
O=C[C@H](O)[C@@H](O)[C@@H](O)[C@H](O)CO | -42% | -1%
CO/N=C(\C(=O)N[C@@H]1C(=O)N2C(C(=O)[O-])=C(C[n+]3ccc(N)n3CCO)CS[C@H]12)c1csc(N)n1 | 1% | 15%
O=C(NNCNNC(=O)c1ccncc1)c1ccncc1 | 7% | 9%
O=C(O)c1ccccc1[O-].O=C(O)c1ccccc1[O-].[Zn+2] | 3% | 4%
O=C(c1cccc(F)c1)N1CCC2(CCCN(c3cccc(-c4ccccc4)c3)C2)CC1 | 100µM* | -19%
CC(=O)c1ccc(F)c(-c2cc(C)cc3c2OC(CNC(=O)c2cnc4ccccn4c2=O)C3)c1 (centres undefined) | 11% | ?
CN(Cc1ccco1)c1nc(-c2ccccc2Cl)nc2ccccc12 | 100µM* | -30%
O=c1c2ccccc2oc2ccc(Oc3ccccc3)cc12 | 100µM* | ?
NC(=NCCCCCCN=C(N)/N=C(\N)Nc1ccc(Cl)cc1)/N=C(\N)Nc1ccc(Cl)cc1 | -13% | 79µM*!
CCOC(=O)Oc1c(OC)cc(C(=O)O[C@@H]2C[C@@H]3CN4CCc5c([nH]c6cc(OC)ccc56)[C@H]4C[C@@H]3[C@H](C(=O)OC)[C@H]2OC)cc1OC | 32µM*! | -17%[29.6 µM]
CCCCC(=O)OCC(=O)[C@]1(O)Cc2c(O)c3c(c(O)c2[C@@H](O[C@H]2C[C@H](NC(=O)C(F)(F)F)[C@H](O)[C@H](C)O2)C1)C(=O)c1c(OC)cccc1C3=O | -8% | -4%
O=c1c(-c2cccs2)nc2cnc(Oc3ccccc3)nc2n1Cc1cccs1 | 11% | -22%
SMILES | EPAC1 ag val | EPAC2 ant val
COC(=O)C1=C(C)NC(C)=C(C(=O)OC(C)C)C1c1cccc2nonc12 (centres undefined) | -11% | 50µM*!
CCCCCCC[n+]1ccc(/C=C/c2c[nH]c3ccccc23)cc1 | 100µM* | 226%
CCCOC(=O)c1cc(O)c(O)c(O)c1 | 9% | 21%
Cc1cccc(C)c1NC(=O)C(C)N (centres undefined) | 89µM*! | -13%
COC(=O)[C@@H]1C2CC3c4[nH]c5cc(OC)ccc5c4CCN3CC2C[C@H](OC(=O)c2cc(OC)c(OC)c(OC)c2)C1OC (some centres undefined) | 100µM* | -21%
COc1cccc(CN2CCCC(c3nc(-c4ccncc4)ncc3-c3ccccc3)C2)c1O (centres undefined) | 8% | -27%
O=c1cc(-c2cc(O)c(O)c(O)c2)oc2cc(O)cc(O)c12 | -40% | ?
O=S(=O)(O)c1cc(O)c2c(N=Nc3ccc(Nc4ccccc4)c4c(S(=O)(=O)O)cccc34)cc(S(=O)(=O)O)cc2c1 | 9% | ?
COc1ccccc1-c1ccnc(-n2ncc(C(=O)NC(c3cccnc3)C(F)(F)F)c2C)n1 (centres undefined) | 4% | 6%
S=C(S)OC1CC2CC1C1CCCC21 (centres undefined) | -1% | -28%
O=C1O[C@@H]2[C@@H](O)[C@H](O)O[C@@H]2[C@H]1O | 5% | -15%
CC(=O)OC1c2c(ccc3ccc(=O)oc23)OC(C)(C)C1OC(=O)CC(C)C (centres undefined) | -113% | 40µM*
CCC1CN(Cc2cn[nH]c2-c2ccc(F)cc2)Cc2cc(OC)ccc2O1 (centres undefined) | -1% | ?
COc1ccc(/C=C/C(=O)NCC2Cc3cc(Cl)cc(-c4ncccn4)c3O2)cc1 (centres undefined) | ? | -14%
COc1ccc(-n2c(=O)c(-c3ccc(Cl)cc3)nc3cnc(N(C)C)nc32)cc1 | 100µM* | 13%
COc1cc(C(=O)NS(=O)(=O)c2ccccc2C)ccc1Cc1cn(C)c2ccc(NC(=O)OC3CCCC3)cc12 | 4% | 79µM*
COc1ccc(-c2nc3cnc(Nc4cccc(OC)c4)nc3n(CCC#N)c2=O)cc1 | 100µM* | 3%
O=C(c1cnccn1)N1CCC[C@@]2(CCN(c3ccccc3)C2)C1 | -44% | -18%
O=S1(=O)CCO[C@H]2Cc3ccccc3[C@H]2N1Cc1cccc(F)c1 | -15% | ?
CN1[C@@H]2CC[C@H]1CC(NC(=O)n1c(=O)[nH]c3ccccc31)C2 (some centres undefined) | 4% | 22%
CO[C@@H]1[C@@H](O[C@@H]2O[C@H](C)[C@@H](O[C@H]3C[C@@](C)(O)[C@@H](O)[C@H](C)O3)[C@H](N(C)C)[C@H]2O)[C@@H](CC=O)C[C@@H](C)[C@@H](O[C@@H]2CC[C@H](N(C)C)[C@@H](C)O2)/C=C/C=C/C[C@@H](C)OC(=O)C[C@H]1OC(C)=O | 10% | 42%
COc1ccc2c(c1)-c1nc(-n3ncc(C(=O)N(C)CC4CCCN(C)C4)c3C)ncc1CC2 (centres undefined) | -24% | 13%
COc1ccc(C(=O)N2CCC3(CCCN(c4ccncc4)C3)CC2)cc1 | 6% | -25%
OCCN1CCN(CCCN2c3ccccc3Sc3ccc(C(F)(F)F)cc32)CC1 | 17% | 50µM*!
O=C(c1ccco1)N1CCC2(CCCN(c3cccc(-c4ccccc4)c3)C2)CC1 | ? | -15%
SMILES | EPAC1 ag val | EPAC2 ant val
CC1(C)CCC2=C(O1)c1ccccc1C(=O)C2=O | -7% | 28µM*!
COc1ccc(CN2CCOc3ccc(CN4CCC(Oc5cccnc5)CC4)cc3C2)c(F)c1 | -12% | 3%
Cc1cc(-c2cc(F)cc3c2OC(CNC(=O)CCn2cncn2)C3)ccc1F (centres undefined) | 6% | 79µM*
CC[C@H]1OC(=O)[C@H](C)[C@@H](O[C@H]2C[C@@](C)(OC)[C@@H](O)[C@H](C)O2)[C@H](C)[C@@H](O[C@@H]2O[C@H](C)C[C@H](N(C)C)[C@H]2O)[C@](C)(O)C[C@@H](C)[C@@H]2N[C@@H](COCCOC)O[C@@H]([C@H]2C)[C@]1(C)O | -30% | 15%
COc1cccc(Nc2ncc3nc(-c4cccs4)c(=O)n(-c4ccccc4)c3n2)c1 | 112µM* | 355%
CC(c1ccon1)N(C)C(=O)c1cnn(-c2ncc3c(n2)-c2ccccc2CC3)c1C1CC1 (centres undefined) | -5% | -37%

Screens as filed in PubChem BioAssay.
